# Assay outcomes deposited in PubChem by National Center for Advancing Translational Sciences (NCATS).
# The entries come from a sample that favours hits as a whole.
# Shiga inhibitor = blocks Shiga toxin action in Vero cells. 290,000 tested, 9.2% active. Vero cells, Shiga toxin protein synthesis inhibition reporter. inhibition, % at 38.7 µM. AID 2315; in the data active = inhibition mostly above about 28%, no sharp cut-off; inactive = mostly below about 43%; also: 0% is about no effect
# LmPK inhibitor = inhibitors of Leishmania mexicana pyruvate kinase. 290,000 tested, 0.37% active. purified LmPK, Kinase-Glo ATP luminescence, 1 h. Potency, µM (titrated, usually from 57.5 µM), for the others: at the top dose activity change, negative = inhibition, most hits filed as inhibitors; also: potency is read from the fitted curve at half-maximal effect; % is scaled to controls: 0 for no effect and ±100 for the full control effect
#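 Purified LmPK (0.1 nM) converted ADP (0.1 mM) to ATP with PEP (0.5 mM) in imidazole buffer pH 7.2 with KCl and MgCl2, 1 h at room temperature. ATP was read by Kinase-Glo luminescence; data normalized to uninhibited and no-enzyme controls.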
# RE007 growth inh = less growth of the S. pombe RE007 Vpr strain. Potency, µM (top dose mostly 92.2 µM), for inactives: at the top dose activity change, negative = less growth, usual class: inhibitors. AID 651644. S. pombe RE007 Vpr strain, BacTiter-Glo ATP luminescence, 24 h. 360,000 tested, 0.21% active; active = well fitted falling curve with a large enough effect; inconclusive = small, poorly fitted or top-dose-only effect; inactive = no such curve, though single readings can be large or run the other way; also: potency is read from the fitted curve at half-maximal effect; % is scaled to controls: 0 for no effect and ±100 for the full control effect; nearly all actives have a fitted effect of over 50% in size
#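 Fission yeast strain RE007, carrying one chromosomally integrated HIV-1 vpr copy, was seeded at OD 0.01 in PMG+AL medium with 23 nL pinned compound. After 24 h at 30 °C and 99% humidity, viability was read by BacTiter-Glo luminescence.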
# TbPYK inhibitor = T. brucei pyruvate kinase inhibition | Q57TT1 | TbPYK enzyme, Kinase-Glo Plus ATP luminescence, 45 min | Potency, µM (top dose mostly 76.8 µM), for the others: at the top dose activity, negative = inhibition, actives largely listed as inhibitors | 410,000 tested, 0.12% active | AID 624173; also: potency is read from the fitted curve at half-maximal effect; % is scaled to controls: 0 for no effect and ±100 for the full control effect; nearly all actives have a fitted effect of over 50% in size
#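 In this concentration-response screen, enzyme-free wells defined baseline while DMSO plates tracked drift. Each reaction combined TbPYK, substrate, compound and 130 uM ADP for 45 min at room temperature. Kinase-Glo Plus luminescence gave the signal.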
# Giardia FBPA inh = blocks Giardia fructose-bisphosphate aldolase activity; A8B2U2; purified Giardia FBPA; Potency, µM (doses to about 59.6 µM), without a hit: at the highest dose activity, negative = inhibition, most hits filed as inhibitors; 290,000 tested, 0.71% active; AID 2451; also: potency is read from the fitted curve at half-maximal effect; % is scaled to controls: 0 for no effect and ±100 for the full control effect; nearly all actives have a fitted effect of over 55% in size
# Target sequence (A8B2U2 whole entry, looked up): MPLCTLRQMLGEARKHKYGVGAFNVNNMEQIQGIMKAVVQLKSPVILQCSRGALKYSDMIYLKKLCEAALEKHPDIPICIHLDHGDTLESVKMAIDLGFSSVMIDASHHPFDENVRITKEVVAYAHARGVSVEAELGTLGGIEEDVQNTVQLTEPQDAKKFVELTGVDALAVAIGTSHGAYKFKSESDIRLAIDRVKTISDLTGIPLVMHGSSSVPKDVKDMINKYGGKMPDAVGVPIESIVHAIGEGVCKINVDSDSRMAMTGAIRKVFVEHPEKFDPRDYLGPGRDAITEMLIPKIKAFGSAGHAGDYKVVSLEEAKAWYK
#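 Giardia FBPA (40 nM reagent) was preincubated 10 min at RT with compound (up to 57.5 uM final), then substrate plus GAPDH/TPI/NAD/arsenate coupling system with diaphorase/resazurin was added; resorufin fluorescence (525/598 nm) was read after 20 min.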
# Cycloheximide cs = counter-screen hit for Shiga toxin inhibitors, cycloheximide | cell reporter, cycloheximide protein synthesis inhibition counterscreen | max response, % | 300,000 tested, 12% active | AID 2314; in the data active = max response mostly above about 13%, no sharp cut-off; inactive = mostly below about 14%; also: read at 38.3 µM for the half of the compounds with a filed dose; 0% is about no effect
# * = called active by the depositor; ? = inconclusive; . = no result shown; [ ] = remark or other dose. Unless noted, calls follow the shape of the dose curve; as a rule, active = well fitted curve in the direction sought with a large enough effect; inconclusive = small, poorly fitted or top-dose-only effect, or another doubt; inactive = no such curve, though single readings can be large; an effect the other way counts as inactive or inconclusive.
SMILES,Shiga inhibitor,LmPK inhibitor,RE007 growth inh,TbPYK inhibitor,Giardia FBPA inh,Cycloheximide cs
O=C(Cc1ccc([N+](=O)[O-])cc1)N1CCc2ccccc2C1,10.2,-0.8%,-1.0%,-1.0%,0.0%,-3.2
Nc1ccc(Nc2ccncc2)cc1,.,.,1.4%,-0.9%,.,.
COc1ccc(C(=O)Nc2ccncc2)c(OC)c1,13.6,-4.5%,-11.8%,-1.7%,-2.1%,12.2
O=C(O)c1ccc(-c2noc(-c3cccc(Cl)c3)n2)cc1,.,.,.,-7.2%,.,.
Cc1ccc(C(=O)NC(c2ccccc2)C(Cl)Cl)cc1 (configuration not stated),49.5,-3.1%,-8.5%,-7.5%,-0.7%,15.2*
CC(C)COC(=O)/C(C#N)=C/c1c[nH]c2ccccc12,42.9,1.9%,-16.0%,-10.9%,-0.2%,18.0*
C=CCOC(=O)N[C@H](c1cccc(C(F)(F)F)c1)C(C(C)=O)C(C)=O,.,.,.,.,-6.3%,.
c1ccc(CCNCC2COc3ccccc3O2)cc1 (configuration not stated),27.9*,0.1%,15.0%,-1.6%,4.7%,18.8*
COc1ccc(OCCN2C(=O)c3ccccc3C2=O)c([N+](=O)[O-])c1,61.8*,-6.5%,4.4%,1.1%,.,95.6*
CC1CCCN(C(=S)Nc2ccc(F)cc2)C1 (configuration not stated),8.8,6.9%,-11.0%,6.0%,-6.3%,7.3
Cc1nnc(N/N=C/c2cc(C)n(-c3ccc(F)cc3)c2C)n1N,3.7,3.4%,0.4%,-0.2%,9.98µM*,24.0*
S=C(Nc1ccccc1)N1CCc2ccccc21,.,10.9%,-9.4%,-8.6%,-8.0%,13.8*
C=CCN1c2ccccc2[C@]23C[C@@H](C(=O)OC)N(S(=O)(=O)c4ccc(C(F)(F)F)cc4)C2=NC(C(=O)OC)=C(C(=O)OC)[C@H]13,.,3.8%[11.5 µM],.,.,4.5%[12.9 µM],.
COC(=O)NC(c1ccccc1)[C@@]1(C(=O)OC)CCCC1=O (some centres not stated),.,.,.,.,1.1%[12.9 µM],.
Cc1ccc(C(=O)OCC(=O)N2CCOCC2)cc1,50.4*,1.8%,5.8%,-8.7%,2.9%,27.5*
CCc1ccc(NC(=O)CCc2c(C)nn(-c3ccc(N4CCOCC4)nn3)c2C)cc1,45.0*,-0.1%,-7.2%,1.8%,.,42.1*
COCCn1c(SCC(=O)N2CCCC2)nnc1-c1ccoc1C,82.2*,-0.7%,-8.3%,2.3%,-5.0%,13.4
OC[C@H]1O[C@@H](O[C@@H]2OC=C[C@H]3[C@H](O)[C@@H]4O[C@]4(CO)[C@@H]23)[C@H](O)[C@@H](O)[C@@H]1O,-0.4,.,.,.,4.2%,-7.2
COc1ccc(-n2c(=O)c3c(C)c(C)sc3n(CC(=O)NCc3ccc(C)cc3)c2=O)c(OC)c1,.,.,.,-1.2%,.,.
Clc1ccc(CSc2snnc2-c2ccccc2)c(Cl)c1,98.5*,-0.5%,-6.7%,-2.5%,-0.2%,43.3*
c1ccc(C(Cc2nc(-c3cccnc3)no2)c2ccccc2)cc1,9.3,-5.8%,13.3%,1.2%,3.0%,-1.2
Cc1ccc(NC(=O)Nc2ccc(F)c(Cl)c2)cc1,81.6*,-2.3%,7.3%,-11.4%,0.7%,30.5*
O=C1CCC(=O)N1c1ccc(CSc2nc3ccccc3[nH]2)cc1,86.8*,-1.6%,10.7%,-6.1%,0.3%,26.6*
c1ccc(Nc2nc(-c3ccncc3)cs2)cc1,47.0*,0.3%,-5.4%,-6.0%,-3.7%,60.1*
COc1ccc(C(=O)COC(=O)c2cc(-c3ccccc3)nc3c(C)cccc23)cc1,.,.,.,-9.9%,.,.
SMILES,Shiga inhibitor,LmPK inhibitor,RE007 growth inh,TbPYK inhibitor,Giardia FBPA inh,Cycloheximide cs
CCS(=O)(=O)c1ccc(O)c(NC(=O)Nc2cccc3ccccc23)c1,-5.5,-8.1%,10.2%,-1.5%,16.5%,-1.4
CC1CCN(c2nnc(-c3cccs3)c3ccccc23)CC1,60.3,5.2%,-6.2%,6.3%,-3.5%,15.9*
Cc1cccc(-n2ncc3c(N4CCC(C)CC4)ncnc32)c1,94.7*,1.0%,-22.0%,0.7%,-0.3%,68.1*
Clc1ccc(SCCCCN2CCOCC2)cc1,35.3,3.3%,-1.4%,-18.0%,-24.9%,10.9
COc1ccccc1OCc1nc2ccccc2[nH]1,51.1*,-16.5%,0.5%,6.2%,-12.9%,52.1*
Cc1onc(C(=O)Nc2ccccc2C(F)(F)F)c1[N+](=O)[O-],-8.8,-3.6%,-11.9%,3.4%,.,38.0
CCOC(=O)N/N=C1/C[C@@H](O)[C@@H](O)[C@@H]2[C@@H]3C(=O)N(Cc4ccc5c(c4)OCO5)C(=O)[C@H]3CC[C@@H]12,.,.,.,.,-0.1%[12.9 µM],.
CCOC(=O)c1cnc2c(ccc3ccccc32)c1Nc1cccc(Cl)c1,.,.,.,1.9%,.,.
O=c1/c(=C\c2cccn2-c2ccccc2)sc2nc3ccccc3n12,28.2*,3.0%,1.0%,-5.8%,4.8%,21.1
Oc1ccc(Cl)cc1C1=NNC(c2ccc(Cl)cc2)C1 (configuration not stated),30.8*,0.8%,-7.6%,-5.7%,-9.0%,29.5*
COc1cccc(S(=O)(=O)NCc2ccc(C(=O)NCC3CCCO3)cc2)c1 (configuration not stated),45.5*,-0.7%,2.2%,-2.9%,5.1%,22.0
CC(C)OC(=O)/C(=C\c1ccc2c(c1)c1ccccc1n2C)NC(=O)c1ccccc1,67.0*,-3.1%,-12.4%,0.6%,-2.3%,29.3*
CCCn1c(C)nc2c(NC3CCN(Cc4ccccc4)C3)nc(C)nc21 (configuration not stated),.,.,.,.,-0.7%,.
CCCc1ccc2oc(C(=O)N3CCCC3)c(C)c2c1,.,-5.3%,-20.1%,-2.5%,-12.3%,29.6*
COc1ccc(NC(=O)CSc2nccn2Cc2ccccc2)cc1,163.7*,-6.6%,-7.5%,0.6%,.,53.3*
Cc1ccc(-c2noc(CSc3ccccc3)n2)cc1,76.6*,-11.4%,-9.4%,-4.7%,1.0%,33.3*
Cc1[nH]c2ccccc2c1/C=C(\C#N)C(=O)NC1CC1,129.2*,-4.3%,0.8%,-0.8%,-2.9%,55.1*
Fc1ccc(-c2nc(-c3cnccn3)no2)c(Cl)c1,83.3*,?,-16.5%,-13.2%,4.8%,40.3*
CCCOc1ccc2c(CC)cc(=O)oc2c1C,30.7,-10.0%,-1.5%,-14.6%,7.1%,11.1*
C/C(=N/NC(=O)c1ccco1)c1ccc(NC(=O)c2ccc(F)cc2)cc1,57.9*,2.7%,0.8%,-7.7%,-0.8%,90.1*
CCn1c(SCC(=O)OC(C)C)nnc1-c1ccccc1,6.5,3.7%,5.4%,-6.0%,-5.3%,-3.0
Cc1ccc(C)c(NC(=O)Cn2c(=O)n(CCCS(=O)(=O)C3CCCCC3)c(=O)c3ccccc32)c1,.,.,.,3.0%,.,.
O=C(O)c1cc(=O)c2c3nc4ccccc4oc-3cc(=O)c2[nH]1,.,.,.,-11.6%,.,.
O=C(Oc1ccc2ccc(O)cc2c1)c1ccccc1Cl,44.1*,0.4%,-48.1%,-0.1%,7.7%,32.4*
COc1ccc(NC(=O)Nc2ccc(F)c(Cl)c2)cc1,90.5*,-9.0%,2.6%,1.1%,0.3%,64.9*
O=C(OCC1CC(c2ccccc2)=NO1)c1ccco1 (configuration not stated),93.0*,-8.4%,-6.6%,7.4%,-9.3%,54.0*
Cc1cccc(Oc2ccc3c(c2)Oc2ccccc2NC3=O)c1,.,.,.,-5.9%,.,.
